High-throughput results: PubChem, NMMLSC
The list is not random: actives were taken first. Their share in the collection is about 1.2%.
RGS4-Gao reg: human RGS4-Galphao interaction regulation; P09471; Multiplexed bead flow cytometry, RGS4-Galphao binding; actives lie on both sides; binding response (% of control), % at 10 µM; hit rate 0.33% among 220,000; AID 1415; in the data active = binding response below about 49% or above about 150%; inactive = in between;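 also: fluorescent Galphao activated with aluminum fluoride binding bead-coupled RGS4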
Target sequence (P09471 whole entry, looked up): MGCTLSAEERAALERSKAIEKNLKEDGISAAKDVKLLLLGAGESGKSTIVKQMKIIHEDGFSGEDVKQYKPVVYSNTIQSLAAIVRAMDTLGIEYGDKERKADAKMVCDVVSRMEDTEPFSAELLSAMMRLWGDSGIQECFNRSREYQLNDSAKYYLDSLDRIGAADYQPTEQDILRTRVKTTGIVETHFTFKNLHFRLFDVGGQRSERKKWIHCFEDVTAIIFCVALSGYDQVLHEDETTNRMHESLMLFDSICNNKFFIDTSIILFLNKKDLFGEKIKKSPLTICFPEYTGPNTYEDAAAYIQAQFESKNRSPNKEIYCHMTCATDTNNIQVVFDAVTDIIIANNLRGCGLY
GSH bead fluor: GSH bead compound fluorescence profile; fluorescence (KMESF) at 10 µM; GSH beads flow cytometry, compound fluorescence 488/530 nm; active compounds read high; AID 1776; hit rate 0.25% among 190,000; in the data active = fluorescence above about 89;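 also: glutathione beads carrying GST-tagged Bcl family fusion proteins plus one bare bead set; values are compound well signal with DMSO vehicle wells as background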
RGS8-Gao reg: regulators of human RGS8-Galphao interaction; AID 1423; multiplexed bead flow cytometry, RGS8-Galphao binding; actives lie on both sides; response (percent of control binding), % at 10 µM; P09471; hit rate 0.34% among 220,000; in the data active = response below about 60% or above about 140%; inactive = in between;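 also: Galphao activated as the GDP aluminium fluoride complex binding bead-coupled RGS8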
Avidin bead fluor: compound fluoresces at 488/530 nm on avidin beads | compound fluorescence 488/530 nm, flow cytometry; active compounds read high | fluorescence (KMESF) at 10 µM | hit rate 0.38% among 220,000; in the data active = fluorescence above about 47
RGS7-Gao: modulates binding of RGS7 to human Galphao; P09471; Multiplexed bead flow cytometry; actives lie on both sides; binding response (% of control), % at 10 µM; hit rate 0.35% among 220,000; AID 1439; in the data active = binding response below about 49% or above about 150%; inconclusive = no clear call, values can overlap the other calls; inactive = in between;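 also: fluorescent Galphao held in activated GDP-AlF4 state binding bead-coupled RGS7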
RGS16-Gao: modulates binding between human RGS16 and Galphao | O15492+P09471 | binding response (% of control), % at 10 µM | hit rate 0.38% among 220,000 | bead-based flow cytometry RGS16-Galphao binding, fluorescence; actives lie on both sides; call rule not given here;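 also: Galphao activated by GDP with aluminum fluoride before binding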
Active calls of the source: *; ? = inconclusive; . = not tested or not shown; [ ] = dose if it differs, or a comment.

SMILES | RGS4-Gao reg | GSH bead fluor | RGS8-Gao reg | Avidin bead fluor | RGS7-Gao | RGS16-Gao
CCCN(CCC)C(C)C(=O)NCC1(c2ccccc2)CCCC1 (configuration not stated) | 98 | 16 | 97 | 10 | 94 | 100
CCCCN(CC)Cc1ccc(CNC(=O)Nc2ccc(OCC)cc2)o1 | 113 | 34 | 101 | 87* | 133 | 106
Cc1cc(=O)[nH]c(SCC(=O)NCC2CCCCC2)c1C#N | 102 | 14 | 101 | 10 | ? | 99
Cc1ccc([N+](=O)[O-])c(OCCN2CCC(Cc3ccccc3)CC2)c1 | 107 | 16 | 101 | 8 | ? | 107
Cc1c(Cl)cccc1NC(=S)N1CCC(N(C)CC2CCCO2)CC1 (configuration not stated) | 110 | 11 | 105 | 19 | 111 | 113
CCC(c1nnnn1Cc1cccs1)N1CCN(C2CCCC2)CC1 (configuration not stated) | 104 | 28 | 105 | 19 | 108 | 104
O=C(CCCc1nc(-c2ccccc2)no1)N1CCOCC1 | 95 | 248* | 100 | 3 | 102 | 71
CC(C)c1ccccc1OCCCCCNCCO | 105 | 23 | 100 | 48* | 109 | 105
O=c1/c(=C/c2ccccn2)sc2n1CN(c1ccccc1)CN=2 | 88 | 3 | 101 | 3 | 92 | 52
COc1ccccc1NC(C)=O | 78 | 251* | 81 | 4 | 76 | -1
Cc1noc(C)c1CSc1nc2ccccc2n1C | 107 | 240* | 94 | 5 | 102 | 46
O=C(O)/C=C/c1cccc2c1OCCO2 | 106 | . | 104 | 8 | ? | 105
COc1cccc(C(=O)Nc2c(C)n[nH]c2C)c1 | 117 | 17 | 105 | 55* | 116 | 119
Cn1c(C(=O)N2CCCC(C(=O)c3ccc(C(F)(F)F)cc3)C2)cc(=O)n(C)c1=O (configuration not stated) | 102 | 14 | 103 | 15 | 104 | 109
COC(=O)c1ccc(C2C(Oc3ccccc3)C(=O)N2CCc2ccc(F)cc2)cc1 (configuration not stated) | 100 | 17 | 100 | 61* | 112 | 100
Cc1ccc(C(=O)NNC(=O)CSc2n[nH]c(-c3cccnc3)n2)cc1 | 103 | 14 | 103 | 14 | 103 | 105
O=C(CN1CCC(NC(=O)c2ccccc2Cl)CC1)NCc1ccco1 | 100 | 26 | 102 | 10 | 97 | 107
COC(=O)c1cc(NC(=O)c2cccc(Cl)c2)c(=O)oc1/C=C/Nc1cc(C)cc(C)c1 | 106 | 173* | 99 | 16 | 104 | 108
O=C(CN1CC(c2ccccc2)CC1=O)N/N=C/c1cc(Br)ccc1O (configuration not stated) | 78 | 8 | 83 | 5 | 75 | 68
Cc1ccc(OCCN2C(=O)c3ccccc3C2=O)cc1 | 92 | 13 | 91 | 18 | 91 | 94
OC(CN1CCCCC1)Cn1c(C(F)(F)F)nc2ccccc21 (configuration not stated) | 98 | 17 | 103 | 40 | 99 | 100
CN1CC(=O)N(CC(=O)NCc2ccc3c(c2)OCO3)C1=O | 102 | 283* | 105 | 8 | 100 | 106
CCOc1ccc(CC(=O)NNC(=S)NC2CCCCC2)cc1OCC | 98 | 128* | 99 | 4 | 100 | 106
CCN(CC)CCC(=O)NN | 100 | 17 | 100 | 9 | 99 | 99
COc1ccc(CCNC(=O)/C=C/c2cc(OC)c(OC)c(OC)c2)cc1OC | 119 | 15 | 97 | 73* | ? | 99
SMILES | RGS4-Gao reg | GSH bead fluor | RGS8-Gao reg | Avidin bead fluor | RGS7-Gao | RGS16-Gao
Cc1onc(-c2ccccc2)c1C(=O)Nc1ccncc1 | 100 | 12 | 101 | 50* | 109 | 104
Cc1cc(C)n2nc3nc(N4CCCC4)nc(-c4ccccc4)c3c2n1 | 104 | 9 | 102 | 58* | 115 | 97
CCOC(=O)/C(C#N)=C(C)/C=C1\Sc2ccccc2N1CC | 106 | 8 | 93 | 70* | 131 | 97
CCOC(=O)C1=NOC(C(=O)NN(C)c2ncc(C(F)(F)F)cc2Cl)C1 (configuration not stated) | 99 | 68 | 100 | 8 | 98 | 101
O=C1CC(SC(=Nc2ccccc2)Nc2ccccc2)C(=O)N1c1ccc(Cl)cc1 (configuration not stated) | 102 | 12 | 104 | 5 | 100 | 111
CCCN(Cc1cc2cc(OC)ccc2[nH]c1=O)C(=O)c1ccco1 | 125 | . | 100 | 49* | ? | 102
CCN(CC)S(=O)(=O)c1csc(C(=O)OCC(=O)c2ccccc2)c1 | 83 | 104* | 95 | 4 | 88 | 86
